The list is not random: actives were taken first. Their share in the collection is about 8.5%.
RGS12 GoLoco inh – inhibitors of human Gai1-RGS12 GoLoco interaction (red fluorophore). P63096. Gai1:RGS12 GoLoco peptide FP, rhodamine, 10 min. Potency, µM (top dose mostly 61.6 µM), hits mostly inhibitors. 230,000 compounds, 0.44% hits; active = well fitted inhibition curve with a large enough effect, not every such curve was filed as active; inactive = no such curve, though single readings can be large or run the other way; also: nearly all actives have a fitted effect of over 30% in size
Sfp PPTase inh – inhibitors of Bacillus subtilis Sfp phosphopantetheinyl transferase. Q9F4F7. Biochemical Sfp PPTase activity, qHTS. Potency, µM, most hits filed as inhibitors. 310,000 compounds, 3.5% hits. AID 1490; active = well fitted curve in the direction sought with a large enough effect; inconclusive = small, poorly fitted or top-dose-only effect, or another doubt; inactive = no such curve, though single readings can be large; an effect the other way counts as inactive or inconclusive;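 also: the enzyme is Sfp with the accession as filed and its product quenches rhodamine fluorescence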
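Fluorescence-quenching assay with 15 nM Sfp, 5 uM rhodamine-CoA and 12.5 uM BHQ-2-labelled ybbR peptide in pH 7.6 Hepes/MgCl2 buffer. Enzyme was pre-incubated with compound for 15 min at room temperature. Rate was taken from the 30-min fluorescence change (525/598 nm).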
KDM4E inh – inhibitors of human JMJD2E histone demethylase; 230,000 compounds, 1.6% hits; AID 2147; Potency, µM (series often up to 57.1 µM), usual class: inhibitors; JMJD2E catalytic domain, FDH-coupled NADH fluorescence (FDH is formaldehyde dehydrogenase); also: nearly all actives have a fitted effect of over 50% in size
Target sequence (B2RXH2 1-337 limits assumed): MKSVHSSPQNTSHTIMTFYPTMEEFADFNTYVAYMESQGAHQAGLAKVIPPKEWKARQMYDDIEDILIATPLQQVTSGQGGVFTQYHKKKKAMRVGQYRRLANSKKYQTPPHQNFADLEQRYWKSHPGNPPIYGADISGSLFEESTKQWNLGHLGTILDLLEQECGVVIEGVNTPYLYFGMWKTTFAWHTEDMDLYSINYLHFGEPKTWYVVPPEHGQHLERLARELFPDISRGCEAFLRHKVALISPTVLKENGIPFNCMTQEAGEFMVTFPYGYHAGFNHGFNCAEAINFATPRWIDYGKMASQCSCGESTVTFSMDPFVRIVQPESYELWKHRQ
ALDH1A1 inh – ALDH1A1 (human) enzyme inhibition; P00352; Purified ALDH1A1, NADH fluorescence, propionaldehyde substrate; Potency, µM (highest dose often 75.3 µM), most hits filed as inhibitors; 220,000 compounds, 7.3% hits; AID 1030
NPSR antag – antagonists of human neuropeptide S receptor cAMP signaling. Q6W5P4. CHO-NPSR cells, cAMP TR-FRET, antagonist mode. Potency, µM (highest dose often 38.3 µM), hits mostly inhibitors. 220,000 compounds, 1% hits. AID 1461; active = well fitted curve in the direction sought with a large enough effect; inconclusive = small, poorly fitted or top-dose-only effect, or another doubt; inactive = no such curve, though single readings can be large; an effect the other way counts as inactive or inconclusive; also: nearly all actives have a fitted effect of over 50% in size
Coupling enz – counter-screen for Giardia aldolase inhibitors: coupling enzyme system; coupling enzyme system counterscreen, AmpLite Red fluorescence; 290,000 compounds, 0.67% hits; activity change, negative = inhibition, % at 58.2 µM, hits read low; AID 2472; in the data active = activity change below about -30%
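First, compound is pin-transferred into glyceraldehyde-3-phosphate coupling-enzyme reagent at 57.5 uM final and held 10 min at RT. Next, substrate, coupling system and AmpLite Red are added. After 20 min RT, fluorescence (525/598 nm) is read.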
Large screens that a line does not name were inactive; ! = a repeat was not active. Unless noted, calls follow the shape of the dose curve; as a rule, active = well fitted inhibition curve with a large enough effect (not every such curve was filed as active); inconclusive = small, poorly fitted or top-dose-only effect, or another doubt; inactive = no such curve, though single readings can be large or run the other way.

CN(C)C(=O)OCC1COc2ccccc2O1 (stereo not given)	none (no result: ALDH1A1 inh)
CCN(CC)S(=O)(=O)c1ccc(N2CCOCC2)c(NC(=O)CNCCc2ccccc2)c1	KDM4E inh inconclusive, ALDH1A1 inh 11.2µM
COc1ccc(O)c(/C=N/NC(=S)Nc2cccc(S(=O)(=O)N(C)C)c2)c1	ALDH1A1 inh inconclusive, NPSR antag inconclusive
CCN1CCN(Cc2ccc(NC(=O)c3cc(NC(=O)c4ccno4)cc(OC)c3)cc2C(F)(F)F)CC1	none (no result: ALDH1A1 inh)
COc1ccc(NS(=O)(=O)c2cc(C)ccc2NC(=O)c2cc(C)oc2C)cc1	ALDH1A1 inh 7.94µM
O=S(=O)(c1ccccc1)c1cnc(-c2ccccc2)nc1N1CCCC1	ALDH1A1 inh inconclusive, NPSR antag inconclusive
COC(=O)C(/C=N/OCc1ccc([N+](=O)[O-])cc1)NC(=O)c1cccc(Cl)c1 (stereo not given)	ALDH1A1 inh 1.4µM
CS(=O)(=O)N1CCc2cc(-c3csc(NCC4CCCO4)n3)ccc21 (stereo not given)	Sfp PPTase inh 50µM, ALDH1A1 inh 14µM
CN(C)c1ccc(/C=C2\C(=O)Nc3ccccc32)cc1	Sfp PPTase inh 56.2µM!, ALDH1A1 inh 7.08µM, NPSR antag inconclusive
COc1ccc(CC2(CO)CCN(S(=O)(=O)c3c(C)nn(C)c3Cl)CC2)cc1	none
COC(=O)CCC(=O)OC1(C)C(=O)C=C2C=C(C3CC3)N(CCCCO)C=C2C1=O (stereo not given)	KDM4E inh 20µM!, Coupling enz -39.5!
CCn1c(=O)c2sccc2n2c(CCCC(=O)NCCc3ccc(S(N)(=O)=O)cc3)nnc12	none (no result: RGS12 GoLoco inh, KDM4E inh, ALDH1A1 inh, NPSR antag)
Cc1cc(-c2cc(C(=O)NCc3ccccc3)on2)nc(NC2CCCC2)n1	KDM4E inh inconclusive (no result: ALDH1A1 inh)
COc1cc(N2CCCC2)ccc1C=O	ALDH1A1 inh 13µM
COc1cc2c(cc1NC(=O)CSc1nnc(COc3ccc(Cl)cc3)n1C)oc1ccccc12	NPSR antag inconclusive
CN(C)/C=N/c1sc2c(c1C#N)CCCCC2	ALDH1A1 inh 3.98µM
CN(C)S(=O)(=O)c1cccc(NC(=S)N/N=C/c2ccc(O)c(O)c2O)c1	Sfp PPTase inh 3.2µM, KDM4E inh 7.9µM, Coupling enz -56 (no result: ALDH1A1 inh)
Cc1ccc2nccc(C(=O)N3CCCC(Nc4ccc(C)c(C)c4)C3)c2c1 (stereo not given)	none (no result: RGS12 GoLoco inh, KDM4E inh, ALDH1A1 inh, NPSR antag, Coupling enz)
Cc1cc(N/N=C/c2ccc3c(c2)OCO3)nc2ccccc12	Sfp PPTase inh 20µM, KDM4E inh inconclusive (no result: ALDH1A1 inh)
Cc1nc2ccccc2c(=O)n1/N=C/c1ccc([N+](=O)[O-])o1	ALDH1A1 inh 18.9µM, NPSR antag inconclusive
CCOc1ccc(N=CC2=C(O)CC(C)(C)CC2=O)cc1	ALDH1A1 inh 14µM
CCOC(=O)C(CS)NCCN[C@@H](CS)C(=O)OCC (stereo not given in full)	Sfp PPTase inh 1.6µM (no result: RGS12 GoLoco inh, KDM4E inh, ALDH1A1 inh, NPSR antag, Coupling enz)
Cc1c(/C(O)=C2/C(=O)C(=O)N(Cc3cccnc3)C2c2cccs2)cnn1-c1ccccc1 (stereo not given)	ALDH1A1 inh 1.12µM
Cc1cc(-c2nnc(SCC(=O)Nc3ccc(F)cc3F)n2N)n[nH]1	none (no result: RGS12 GoLoco inh, KDM4E inh, ALDH1A1 inh, NPSR antag)
S=C1NC2=C(CCCC2)C2(CCCCC2)N1	ALDH1A1 inh 0.316µM
CC(=O)Nc1ccc2sc(C)nc2c1	none
CCOC(=O)CCCCC(=O)c1[nH]c(=O)[nH]c1Cn1ccnc1	Sfp PPTase inh 79µM, ALDH1A1 inh inconclusive
Cc1ccccc1Nc1nc(N)nc(CSc2nnnn2-c2ccccc2)n1	ALDH1A1 inh 12.6µM
CN1C(=O)/C(=C2/C=CC=CN2C)OC1=S	Sfp PPTase inh 56µM, ALDH1A1 inh inconclusive
O=c1ccc(=O)n(-c2ccccc2)[nH]1	Sfp PPTase inh 50µM (no result: ALDH1A1 inh)
COc1cccc(NC(=O)C(NCC(C)(C)CN(C)C)c2ccccc2)c1 (stereo not given)	Sfp PPTase inh 79µM, KDM4E inh inconclusive
CCc1ccc(O)c(N=Cc2cccc(C)c2O)c1	KDM4E inh inconclusive, ALDH1A1 inh inconclusive
O=C(CCNc1cc(Cl)cc(Cl)c1)c1cccs1	ALDH1A1 inh 1.58µM
Cc1ccc(C(=O)NN2C(=O)/C(=C/c3cccn3C)SC2=S)cc1	Sfp PPTase inh 20µM, ALDH1A1 inh inconclusive
COc1ccc2[nH]cc(CCNc3cc(-c4ccccc4Cl)ncn3)c2c1	Sfp PPTase inh inconclusive (no result: KDM4E inh, NPSR antag)
Cc1ccc(C2=Nc3ccccc3S[C@@H](c3cccc([N+](=O)[O-])c3)C2)cc1	none (no result: Sfp PPTase inh, KDM4E inh, NPSR antag, Coupling enz)
COc1ccc(Cc2n[nH]c(=S)n(N)c2=O)cc1	Sfp PPTase inh 56.2µM, ALDH1A1 inh inconclusive
CCCC(=O)Nc1c2c(nc3ccccc13)N(c1ccccc1)CC2	KDM4E inh inconclusive, ALDH1A1 inh inconclusive
CC(C)(C)C1CCC(=NNC(=O)c2ccccc2-n2cccc2)CC1 (stereo not given)	ALDH1A1 inh 5µM
CCc1ccc(CC(=S)N2CCOCC2)cc1	none

Screening results as filed in PubChem BioAssay.
